The campaign covered roughly 5,500 compounds. About 2,000 (36%) were called active. Another 18% or so got no clear call; they are omitted. Rule as the data show it: active = normalized growth mostly below about 0.91 (no sharp cut-off); inconclusive = no clear call, values can overlap the other calls; inactive = mostly above about 0.92. Some of the results follow.
Test: chemical genetic growth profiling, strain panel (AID 1159580);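 also: tested at 20 µM; growth read once vehicle control cultures reached saturation at 30 °C; 1 = growth at the plate median or of vehicle wells; lower values mean less growth of the strain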
Conditions: growth OD

Measured: normalized growth

COc1ccc2c3c1O[C@H]1C[C@@H](O)C=C[C@@]31CCN(C)C2
inactive: S. cerevisiae deletion strains, locus YJR075W, strain HOC1, stronger effect = lower value 0.947 | S. cerevisiae deletion strains, locus YKL009W, strain mrt4, stronger effect = lower value 1.02 | S. cerevisiae deletion strains, locus YKL068W, stronger effect = lower value 1.02 | S. cerevisiae deletion strains, locus YKL085W, strain MDH1 (second series), stronger effect = lower value 1 | S. cerevisiae deletion strains, locus YKL085W, strain MDH1, stronger effect = lower value 1 | S. cerevisiae deletion strains, locus YKL160W, strain elf1, stronger effect = lower value 0.996 | S. cerevisiae deletion strains, locus YKL190W, strain CNB1, stronger effect = lower value 1.01 | S. cerevisiae deletion strains, locus YKR001C, strain vps1, stronger effect = lower value 1.03 | S. cerevisiae deletion strains, locus YKR026C, strain gcn3, stronger effect = lower value 0.974 | S. cerevisiae deletion strains, locus YKR091W, strain srl3, stronger effect = lower value 0.99 | S. cerevisiae deletion strains, locus YLL001W, strain dnm1, stronger effect = lower value 0.996 | S. cerevisiae deletion strains, locus YLL026W, stronger effect = lower value 0.995 | S. cerevisiae deletion strains, locus YLL041C, strain sdh2, stronger effect = lower value 0.999 | S. cerevisiae deletion strains, locus YLR027C, strain aat2, stronger effect = lower value 0.989 | S. cerevisiae deletion strains, locus YLR039C, strain RIC1, stronger effect = lower value 1.06 | S. cerevisiae deletion strains, locus YLR058C, strain SHM2, stronger effect = lower value 1.01 | S. cerevisiae deletion strains, locus YLR102C, strain apc9, stronger effect = lower value 1.02 | S. cerevisiae deletion strains, locus YLR113W, strain HOG1, stronger effect = lower value 1.01 | S. cerevisiae deletion strains, locus YLR221C, strain rsa3, stronger effect = lower value 1.02 | S. cerevisiae deletion strains, locus YLR258W, strain gsy2, stronger effect = lower value 1 | S. cerevisiae deletion strains, locus YLR262C, strain YPT6 (second series), stronger effect = lower value 0.984 | S. cerevisiae deletion strains, locus YLR262C, strain YPT6, stronger effect = lower value 1.02 | S. cerevisiae deletion strains, locus YLR268W, strain sec22, stronger effect = lower value 0.993 | S. cerevisiae deletion strains, locus YLR320W, strain mms22, stronger effect = lower value 1.01 | S. cerevisiae deletion strains, locus YLR330W, strain CHS5, stronger effect = lower value 1.01 | S. cerevisiae deletion strains, locus YLR342W, strain FKS1 (second series), stronger effect = lower value 1.08 | S. cerevisiae deletion strains, locus YLR342W, strain FKS1, stronger effect = lower value 1.01 | S. cerevisiae deletion strains, locus YLR357W, strain rsc2, stronger effect = lower value 0.962 | S. cerevisiae deletion strains, locus YLR370C, strain arc18, stronger effect = lower value 1 | S. cerevisiae deletion strains, locus YLR371W, strain rom2, stronger effect = lower value 1.02 | S. cerevisiae deletion strains, locus YLR384C, strain iki3, stronger effect = lower value 1.01 | S. cerevisiae deletion strains, locus YLR418C, strain cdc73, stronger effect = lower value 0.991 | S. cerevisiae deletion strains, locus YML016C, strain PPZ1, stronger effect = lower value 1 | S. cerevisiae deletion strains, locus YML032C, strain rad52, stronger effect = lower value 1.04 | S. cerevisiae deletion strains, locus YML120C, strain ndi1, stronger effect = lower value 0.979 | S. cerevisiae deletion strains, locus YML124C, strain tub3, stronger effect = lower value 1.01 | S. cerevisiae deletion strains, locus YMR058W, strain fet3, stronger effect = lower value 0.989 | S. cerevisiae deletion strains, locus YMR078C, strain ctf18, stronger effect = lower value 1.03 | S. cerevisiae deletion strains, locus YMR125W, strain sto1, stronger effect = lower value 0.965 | S. cerevisiae deletion strains, locus YMR129W, stronger effect = lower value 1.01 | S. cerevisiae deletion strains, locus YMR205C, strain PFK2, stronger effect = lower value 0.992 | S. cerevisiae deletion strains, locus YMR223W, strain ubp8, stronger effect = lower value 1.04 | S. cerevisiae deletion strains, locus YMR231W, strain pep5, stronger effect = lower value 1 | S. cerevisiae deletion strains, locus YMR263W, strain SAP30, stronger effect = lower value 0.991 | S. cerevisiae deletion strains, locus YMR307W, strain GAS1, stronger effect = lower value 1.06 | S. cerevisiae deletion strains, locus YNL067W, strain RPL9B, stronger effect = lower value 0.989 | S. cerevisiae deletion strains, locus YNL071W, strain lat1, stronger effect = lower value 1.01 | S. cerevisiae deletion strains, locus YNL128W, strain TEP1, stronger effect = lower value 0.974 | S. cerevisiae deletion strains, locus YNL153C, strain GIM3, stronger effect = lower value 0.982 | S. cerevisiae deletion strains, locus YNL183C, strain NPR1, stronger effect = lower value 0.948 | S. cerevisiae deletion strains, locus YNL209W, strain ssb2, stronger effect = lower value 1 | S. cerevisiae deletion strains, locus YNL233W, strain BNI4, stronger effect = lower value 0.995 | S. cerevisiae deletion strains, locus YNL248C, strain rpa49, stronger effect = lower value 0.996 | S. cerevisiae deletion strains, locus YNL250W, strain rad50, stronger effect = lower value 1.01 | S. cerevisiae deletion strains, locus YNL271C, strain bni1, stronger effect = lower value 1.02 | S. cerevisiae deletion strains, locus YNL298W, strain CLA4, stronger effect = lower value 1.03 | S. cerevisiae deletion strains, locus YNL307C, strain MCK1, stronger effect = lower value 1.05 | S. cerevisiae deletion strains, locus YNL322C, strain KRE1 (second series), stronger effect = lower value 1 | S. cerevisiae deletion strains, locus YNL322C, strain KRE1, stronger effect = lower value 1.01 | S. cerevisiae deletion strains, locus YNR049C, strain mso1, stronger effect = lower value 1.01 | S. cerevisiae deletion strains, locus YNR052C, strain pop2, stronger effect = lower value 1.02 | S. cerevisiae deletion strains, locus YOL006C, strain TOP1, stronger effect = lower value 1.03 | S. cerevisiae deletion strains, locus YOL012C, strain htz1 0.856 | S. cerevisiae deletion strains, locus YOL147C, strain pex11, stronger effect = lower value 1.01 | S. cerevisiae deletion strains, locus YOR001W, strain rrp6, stronger effect = lower value 0.996 | S. cerevisiae deletion strains, locus YOR061W, strain CKA2, stronger effect = lower value 1.01 | S. cerevisiae deletion strains, locus YOR069W, strain VPS5, stronger effect = lower value 1.01 | S. cerevisiae deletion strains, locus YOR070C, strain gyp1, stronger effect = lower value 1.01 | S. cerevisiae deletion strains, locus YOR080W, strain dia2, stronger effect = lower value 0.994 | S. cerevisiae deletion strains, locus YOR083W, strain WHI5, stronger effect = lower value 0.988 | S. cerevisiae deletion strains, locus YOR106W, strain vam3, stronger effect = lower value 1 | S. cerevisiae deletion strains, locus YOR136W, strain idh2, stronger effect = lower value 1.02 | S. cerevisiae deletion strains, locus YOR144C, strain elg1, stronger effect = lower value 1.01 | S. cerevisiae deletion strains, locus YOR184W, strain ser1, stronger effect = lower value 1.06 | S. cerevisiae deletion strains, locus YOR231W, strain MKK1, stronger effect = lower value 0.987 | S. cerevisiae deletion strains, locus YOR265W, strain rbl2, stronger effect = lower value 1 | S. cerevisiae deletion strains, locus YOR270C, strain vph1, stronger effect = lower value 0.965 | S. cerevisiae deletion strains, locus YOR290C, strain snf2, stronger effect = lower value 1.01 | S. cerevisiae deletion strains, locus YOR316C, strain cot1, stronger effect = lower value 1.02 | S. cerevisiae deletion strains, locus YPL051W, strain arl3, stronger effect = lower value 0.988 | S. cerevisiae deletion strains, locus YPL055C, strain LGE1, stronger effect = lower value 0.935 | S. cerevisiae deletion strains, locus YPL078C, strain atp4, stronger effect = lower value 1 | S. cerevisiae deletion strains, locus YPL106C, strain sse1, stronger effect = lower value 1.01 | S. cerevisiae deletion strains, locus YPL240C, strain hsp82, stronger effect = lower value 1.03 | S. cerevisiae deletion strains, locus YPL241C, strain CIN2, stronger effect = lower value 1.01 | S. cerevisiae deletion strains, locus YPL256C, strain CLN2, stronger effect = lower value 1.01 | S. cerevisiae deletion strains, locus YPR119W, strain clb2, stronger effect = lower value 1 | S. cerevisiae deletion strains, locus YPR141C, strain kar3, stronger effect = lower value 1.01 | S. cerevisiae deletion strains, locus YPR163C, strain tif3, stronger effect = lower value 1.01 | S. cerevisiae deletion strains, locus YPR167C, strain met16, stronger effect = lower value 1.01 | S. cerevisiae deletion strains, strain wtn01, stronger effect = lower value 1 | S. cerevisiae strains, strain wild type, stronger effect = lower value 1.02
